Data taken from PubChem BioAssay.
For some of these results: Entries with a potency or affinity are not part of this list. Calls of active or inactive are those of the source.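 Rule for the calls, unless noted: active = primary screen activator hit with a dose response curve and TRPC4 channel activation at any tested dose; inactive = no activation, no dose response, or not a primary hit.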

Legend:
[1] = tested on: TRPC4 beta (transient receptor potential cation channel C4), mouse; test: activators of mouse TRPC4 channel, confirmation, cell-based, Fluo4 calcium, HEK293 TRPC4beta/mu-opioid, duplicates, 10 µM (AID 2426;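 active = fluorescence ratio normalized to control raised more than 50% in primary screen plus both repeat runs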); conditions: Fluo4 calcium fluorescence, at 10 µM; active compounds read high
[2] = tested on: transient receptor potential cation channel C4 beta (TRPC4), mouse; test: activators of mouse TRPC4 channel, confirmation, cell-based, second round, Fluo4, HEK293 TRPC4beta/mu-opioid, 1 µM (AID 2461;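 active = primary screen active and over 50% activation in each of two duplicate runs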); conditions: Fluo4 calcium fluorescence, at 1 µM; active compounds read high
[3] = tested on: TRPC4 (transient receptor potential cation channel C4 beta), mouse; test: positive allosteric modulators of mouse TRPC4, confirmation, cell-based, second round, Fluo-4, HEK293 TRPC4beta/mu-opioid, 1 µM (AID 2554;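 active = primary screen hit whose fluorescence ratio, in both repeats, exceeds the weak agonist control mean by 3 SD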); conditions: DAMGO EC20, Fluo-4 calcium flux, at 1 µM; active compounds read high
[4] = tested on: TRPC4 beta (transient receptor potential cation channel C4), mouse; test: positive allosteric modulators of mouse TRPC4, confirmation, cell-based, Fluo-4, HEK293 TRPC4beta/mu-opioid (AID 2555;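 active = primary screen hit whose calcium fluorescence ratio, in both repeats, exceeds the weak agonist control mean by 3 SD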); conditions: DAMGO EC20, Fluo-4 calcium flux, at 10 µM; active compounds read high
[5] = target: Short transient receptor potential channel 4 (Mus musculus) (UniProt Q9QUQ5); test: inhibitors of mouse TRPC4 channel, confirmation, cell-based, Fluo4, HEK293 TRPC4beta/mu-opioid (AID 2636;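 active = calcium signal cut by more than 3 SD below the full-agonist control yet still positive, in both repeats and the earlier primary screen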); conditions: DAMGO, Fluo4 calcium flux, at 10 µM; active compounds read high
[6] = target: Short transient receptor potential channel 4 (Mus musculus) (UniProt Q9QUQ5); test: inhibitors of mouse TRPC4 channel, confirmation, cell-based, second round, Fluo4, HEK293 TRPC4beta/mu-opioid, 1 µM (AID 2637;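 active = calcium signal ratio cut to more than 3 SD under the fully stimulated control mean yet still positive, in both repeats and the primary screen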); conditions: Fluo4 calcium flux, DAMGO, at 1 µM; active compounds read high
[7] = target: Short transient receptor potential channel 4 (Mus musculus) (UniProt Q9QUQ5); test: mouse TRPC4 channel activators, dose response, cell-based, HEK293 TRPC4/mu-opioid, Fluo-4 calcium (AID 434937)
[8] = target: Short transient receptor potential channel 4 (Mus musculus) (UniProt Q9QUQ5); test: TRPC4 positive allosteric modulators, dose response, cell-based, HEK293 TRPC4/mu-opioid, Fluo-4 calcium, EC20 DAMGO (AID 434941;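 active = earlier screen potentiator hit that boosts the TRPC4 ion channel at some dose, with a dose response; inactive = no potentiation, no dose response, or not a prior hit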;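 note: calcium entry triggered by an EC20 dose of DAMGO at the co-expressed mu-opioid receptor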)
[9] = target: Short transient receptor potential channel 4 (Mus musculus) (UniProt Q9QUQ5); test: mouse TRPC4 channel inhibitors, dose response, cell-based, HEK293 TRPC4/mu-opioid, Fluo-4 calcium (AID 434942;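 active = primary screen inhibitor hit that blocks the TRPC4 channel at some tested dose, yielding a dose curve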)
[10] = target: Short transient receptor potential channel 6 (Mus musculus) (UniProt Q61143); test: inhibition of mouse TRPC6 channel, confirmation, selectivity assay for TRPC4 inhibitor project, cell-based, HEK293, membrane potential dye, duplicate (AID 434948;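 active = active in primary screen and both duplicates, each dropping signal beyond three positive-control SD with fluorescence still positive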); conditions: HEK293 TRPC6, membrane potential dye fluorescence, at 10 µM, stimulated with maximal-effect acetylcholine; active compounds read high
[11] = target: Short transient receptor potential channel 6 (Mus musculus) (UniProt Q61143); test: activation of mouse TRPC6 channel, confirmation, selectivity assay for TRPC4 activator project, cell-based, HEK293, membrane potential dye, duplicate (AID 434950;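 active = membrane potential signal rise above negative control mean plus 3 SD in both duplicates, also active in the earlier TRPC4 screen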); conditions: HEK293 TRPC6, membrane potential fluorescence, at 10 µM; active compounds read high
[12] = target: Short transient receptor potential channel 6 (Mus musculus) (UniProt Q61143); test: TRPC6 potentiation by TRPC4 potentiator hits, confirmation, selectivity assay for TRPC4 potentiator project, HEK293 cells, membrane potential dye, duplicate (AID 434952;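 active = compound raising the membrane signal above positive-control mean plus 3 SD in both repeats, and a primary screen hit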); conditions: HEK293 TRPC6, membrane potential dye fluorescence, at 10 µM, maximal acetylcholine added after compound; active compounds read high
[13] = target: Short transient receptor potential channel 4 (Mus musculus) (UniProt Q9QUQ5); test: calcium flux activators in TRPC4/5HT1a cells, counter-screen for TRPC4 activator project, cell-based, second counter screen, HEK293 TRPC4/5HT1a, Fluo-4 (AID 434977;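 active = calcium signal rise above buffer-control mean plus 5 SD in both duplicates, and also a hit in the primary screen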); conditions: Fluo-4 calcium flux, at 10 µM; active compounds read high
[14] = calcium flux inhibitors in TRPC4/5HT1a cells, confirmation, counter-screen for TRPC4 inhibitor project, cell-based, second counter screen, HEK293 TRPC4/5HT1a, Fluo-4 (AID 434978;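 active = primary screen active whose calcium signal fell more than 3 SD beyond the full-serotonin control mean in both duplicate plates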;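 note: serotonin given first at submaximal then at maximal dose after compound preincubation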); conditions: Fluo-4 calcium flux, at 10 µM, serotonin added to trigger calcium flux; active compounds read high
[15] = tested on: TRPC4 (mouse), co-expressed with 5HT1a in HEK293; test: calcium flux potentiators in TRPC4/5HT1a cells, confirmation, counter-screen for TRPC4 potentiator project, cell-based, second counter screen, HEK293 TRPC4/5HT1a, Fluo-4 (AID 434979;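 active = signal rise over 3 SD above mean of control wells given weak agonist, in both repeats and first screen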); conditions: Fluo-4 calcium flux, at 10 µM, serotonin added at its EC20 dose; active compounds read high
[16] = calcium flux activation in mu-opioid HEK293 cells, confirmation, counter-screen for TRPC4 activator project, cell-based, HEK293 mu-opioid receptor line (AID 449723;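 active = hit in primary screen, with calcium signal over 5 SD above buffer well mean in both duplicates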;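 note: counter screen cells carry the mu-opioid receptor alone and lack TRPC4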); conditions: Fluo-4 calcium fluorescence, at 10 µM; active compounds read high
[17] = calcium flux enhancement in mu-opioid HEK293 cells, confirmation, counter-screen for TRPC4 allosteric potentiator project, cell-based, HEK293 mu-opioid receptor line (AID 449724;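 active = calcium signal rise more than 3 SD above the low-dose agonist control mean, in both duplicate plates and the primary screen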); conditions: Fluo-4 calcium flux, at 10 µM, compound added before EC20 DAMGO stimulus; active compounds read high

Measured: potentiation

Short transient receptor potential channel 4 (Mus musculus), sequence (Q9QUQ5 whole entry, looked up): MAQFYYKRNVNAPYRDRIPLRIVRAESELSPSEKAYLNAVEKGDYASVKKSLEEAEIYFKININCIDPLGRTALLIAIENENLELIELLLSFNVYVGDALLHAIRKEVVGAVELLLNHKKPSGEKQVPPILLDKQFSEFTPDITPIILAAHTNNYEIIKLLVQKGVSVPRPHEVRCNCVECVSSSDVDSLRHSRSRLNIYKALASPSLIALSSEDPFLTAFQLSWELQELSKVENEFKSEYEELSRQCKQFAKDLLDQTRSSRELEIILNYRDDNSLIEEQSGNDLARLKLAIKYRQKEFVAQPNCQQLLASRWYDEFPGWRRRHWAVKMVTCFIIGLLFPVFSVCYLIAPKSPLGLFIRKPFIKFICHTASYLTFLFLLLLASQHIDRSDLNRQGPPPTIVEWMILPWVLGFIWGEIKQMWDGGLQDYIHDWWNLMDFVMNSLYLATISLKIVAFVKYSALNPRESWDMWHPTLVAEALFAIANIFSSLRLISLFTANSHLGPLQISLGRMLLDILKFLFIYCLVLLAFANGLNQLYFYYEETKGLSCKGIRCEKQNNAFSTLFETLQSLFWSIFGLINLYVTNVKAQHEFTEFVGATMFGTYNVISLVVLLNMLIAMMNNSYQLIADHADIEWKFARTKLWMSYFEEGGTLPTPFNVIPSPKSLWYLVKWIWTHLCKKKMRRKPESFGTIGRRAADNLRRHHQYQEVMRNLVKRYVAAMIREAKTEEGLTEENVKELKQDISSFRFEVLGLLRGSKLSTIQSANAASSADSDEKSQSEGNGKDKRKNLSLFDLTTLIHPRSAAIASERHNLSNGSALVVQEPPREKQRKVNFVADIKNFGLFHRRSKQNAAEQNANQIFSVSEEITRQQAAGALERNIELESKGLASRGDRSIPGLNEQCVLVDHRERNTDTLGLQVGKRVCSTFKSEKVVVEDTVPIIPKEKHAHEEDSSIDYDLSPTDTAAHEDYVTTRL
Short transient receptor potential channel 6 (Mus musculus), sequence (Q61143 whole entry, looked up): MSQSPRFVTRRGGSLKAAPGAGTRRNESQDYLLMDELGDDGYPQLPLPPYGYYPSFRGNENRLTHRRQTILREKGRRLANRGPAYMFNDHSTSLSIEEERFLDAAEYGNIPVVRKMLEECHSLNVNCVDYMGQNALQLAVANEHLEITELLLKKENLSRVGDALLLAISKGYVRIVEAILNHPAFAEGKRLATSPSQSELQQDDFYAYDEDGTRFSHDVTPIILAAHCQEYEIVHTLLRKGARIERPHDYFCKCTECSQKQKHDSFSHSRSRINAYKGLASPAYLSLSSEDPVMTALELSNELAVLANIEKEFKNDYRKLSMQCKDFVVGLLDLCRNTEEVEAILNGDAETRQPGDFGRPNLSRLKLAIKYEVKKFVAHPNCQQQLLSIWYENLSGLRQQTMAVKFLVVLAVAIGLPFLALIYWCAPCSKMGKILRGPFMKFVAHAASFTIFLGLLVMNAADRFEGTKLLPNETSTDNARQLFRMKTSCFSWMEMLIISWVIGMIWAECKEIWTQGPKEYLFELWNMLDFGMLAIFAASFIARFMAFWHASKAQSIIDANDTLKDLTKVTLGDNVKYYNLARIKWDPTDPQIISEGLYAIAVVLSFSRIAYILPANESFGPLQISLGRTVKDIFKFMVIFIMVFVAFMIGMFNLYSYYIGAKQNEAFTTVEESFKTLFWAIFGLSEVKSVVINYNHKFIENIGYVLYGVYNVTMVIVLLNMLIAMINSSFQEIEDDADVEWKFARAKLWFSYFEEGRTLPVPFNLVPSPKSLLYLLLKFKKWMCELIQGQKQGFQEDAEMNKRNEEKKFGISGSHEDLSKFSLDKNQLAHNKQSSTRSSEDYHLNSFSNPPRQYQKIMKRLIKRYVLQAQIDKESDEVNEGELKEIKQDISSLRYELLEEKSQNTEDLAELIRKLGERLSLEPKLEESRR

Cc1ccc(S(=O)(=O)NC(=O)N2CCN(Cc3c(F)cccc3Cl)CC2)cc1
active: [15] 15.3%
inactive: [1] | [2] | [3] | [4] | [5] | [6] | [7] | [8] | [9] | [10] | [11] | [12] | [13] | [14] | [16] | [17]

O=[N+]([O-])c1ccc(N2CCN(CCOc3nonc3-c3ccccc3)CC2)c(Cl)c1
active: [3] 10% | [4] 34% | [15] 20.3%
inactive: [1] | [2] | [5] | [6] | [7] | [8] | [9] | [10] | [11] | [12] | [13] | [14] | [16] | [17]

CN(C)CCCn1c(=O)n(CCc2ccccc2)c(=O)c2c3c(sc21)CCCCC3
inactive: [1] | [2] | [3] | [4] | [5] | [6] | [7] | [8] | [9] | [10] | [11] | [12] | [13] | [14] | [15] | [16] | [17]

CCCn1c(SCC(=O)N2c3ccccc3Sc3ccccc32)nc2c1c(=O)n(C)c(=O)n2C
inactive: [1] | [2] | [3] | [5] | [6] | [7] | [8] | [9] | [10] | [11] | [12] | [13] | [14] | [16] | [17]
active: [4] 18% | [15] 45.1%

CCOC(=O)c1sc2c(c1C)c(=O)n(CCO)c(=O)n2Cc1ccccc1
inactive: [1] | [2] | [3] | [4] | [5] | [6] | [7] | [8] | [9] | [10] | [11] | [12] | [13] | [14] | [15] | [16] | [17]

COc1ccc(C(=O)c2no[n+]([O-])c2C(=O)c2ccc(OC)cc2)cc1
inactive: [1] | [2] | [5] | [6] | [7] | [8] | [9] | [10] | [11] | [12] | [13] | [14] | [16] | [17]
active: [3] 9% | [4] 50% | [15] 51.2%

O=C(Cc1cccs1)Nc1nc(-c2ccc(F)cc2F)cs1
inactive: [1] | [2] | [5] | [6] | [7] | [8] | [9] | [10] | [11] | [12] | [13] | [14] | [16] | [17]
active: [3] 24% | [4] 65% | [15] 91.9%

NC(=O)c1ccc(Oc2ccc3c(c2)CCC3)c([N+](=O)[O-])c1
active: [4] 42% | [15] 84.5%
inactive: [1] | [2] | [3] | [5] | [6] | [7] | [8] | [9] | [10] | [11] | [12] | [13] | [14] | [16] | [17]
